This is an account of results in PubChem BioAssay (EPA / NIEHS).

Inconclusive results are not listed. The source made the active and inactive calls. How the source made its calls, unless noted: active means hit-call score of the fitted dose curve at least 0.9, where 1 is the maximum; inactive means score below 0.9.

Experiment [1] deals with human Retinoid X Receptor beta (RXRb), RXRB (gene 6257) (UniProt P28702). The experiment can be described thus: ATG_RXRb_TRANS: Attagene TRANS-FACTORIAL HepG2 Assay for human Retinoid X Receptor beta (RXRb) (AID 2283013; active means hit-call score of the fitted dose curve at least 0.9, where 1 is the maximum). Put shortly: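 Transfect HepG2 with GAL4-UAS multi-reporter constructs (chimeric NR-Gal4, TRANS format); dose compound 24 h; isolate RNA, RT-PCR, FAM primer extension, HpaI digest; quantify by capillary electrophoresis; positive direction vs DMSO.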

Experiment [2] has as its target human Thyroid Receptor alpha (THRa1), THRA (gene 7067) (UniProt P10827). The experiment can be described thus: ATG_THRa1_TRANS: Attagene TRANS-FACTORIAL HepG2 Assay for human Thyroid Receptor alpha (THRa1) (AID 2283014; active means hit-call score of the fitted dose curve at least 0.9, where 1 is the maximum). The procedure, abridged:
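Measured here is mRNA from a GAL4-UAS reporter in transfected HepG2 cells carrying a Gal4-fused receptor, 24 h post-dose. DMSO served as negative control and baseline.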

Read-out in experiment [3]: E-selectin (Homo sapiens) (UniProt P16581)
The experiment can be described thus: BSK_3C_Eselectin: BioMAP Diversity Plus: 3C Assay for Eselectin Biomarker Activity (AID 2283015).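 On outcome: cell surface E-selectin protein quantified by ELISA 24 h after dosing.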 The following applies: primary human endothelial cells (HUVEC); actives raise or lower the signal. Put shortly:
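Endpoint derived by bidirectional fitting against DMSO vehicle; signal is ELISA-detected E-selectin from primary HUVEC at 24 h post-dosing, with parallel SRB staining (0.1% SRB, 560 nm) flagging cytotoxicity.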

Read-out in experiment [4]: Interleukin-1 alpha (IL1a), IL1A (gene 3552)
The experiment can be described thus: BSK_BE3C_IL1a: BioMAP Diversity Plus: BE3C Assay for Interleukin-1 alpha (IL1a) Biomarker Activity (AID 2283016). The following applies: primary human bronchial epithelial cells; actives raise or lower the signal. Put shortly: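 BE3C primary human bronchial epithelium; cpd 24 h; IL-1a by ELISA; bidirectional fit vs DMSO; parallel SRB (0.1% SRB, 10% TCA fix, 560 nm) for cytotoxicity.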

Read-out in experiment [5]: Monocyte Chemoattractant Protein-1 (MCP1), CCL2 (gene 6347)
The experiment can be described thus: BSK_3C_MCP1: BioMAP Diversity Plus: 3C Assay for Monocyte Chemoattractant Protein-1 (MCP1) Biomarker Activity (AID 2283017). The following applies: primary human endothelial cells (HUVEC); actives raise or lower the signal. Put shortly: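 Using human vascular primary endothelium, researchers measured MCP-1 by ELISA 24 h after treatment, with DMSO serving as negative control for bidirectional fitting.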

Read-out in experiment [6]: Human Leukocyte Antigen - DR isotype (HLADR), HLA-DRA (gene 3122)
The experiment can be described thus: BSK_3C_HLADR: BioMAP Diversity Plus: 3C Assay for Human Leukocyte Antigen - DR isotype (HLADR) Biomarker Activity (AID 2283019).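 On outcome: ELISA of cell-surface HLA-DR on HUVEC 24 h after dosing.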 The following applies: primary human endothelial cells (HUVEC); actives raise or lower the signal. Put shortly: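 Compound added to primary HUVEC cultures, 24 h incubation, then HLA-DR determined by ELISA; endpoint derived by bidirectional fitting relative to DMSO negative control.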

Read-out in experiment [7]: Interleukin-8 (IL8), CXCL8 (gene 3576)
The experiment can be described thus: BSK_3C_IL8: BioMAP Diversity Plus: 3C Assay for Interleukin-8 (IL8) Biomarker Activity (AID 2283020). To be noted: primary human endothelial cells (HUVEC); actives raise or lower the signal. Put shortly:
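ELISA read-out of IL-8 from human umbilical vein endothelium, measured 24 h after chemical dosing. Activity is expressed relative to DMSO negative control, with both increases and decreases fitted.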

Read-out in experiment [8]: Monokine induced gamma interferon (MIG), CXCL9 (gene 4283)
The experiment can be described thus: BSK_3C_MIG: BioMAP Diversity Plus: 3C Assay for Monokine induced gamma interferon (MIG) Biomarker Activity (AID 2283021).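 On AC50: MIG protein level measured by immunoassay in the treated endothelial cultures.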 To be noted: primary human endothelial cells (HUVEC); actives raise or lower the signal. The procedure, abridged:
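Read-out is ELISA detection of MIG on human umbilical vein endothelial cells, taken 24 h after dosing. Gain or loss of signal was scored relative to DMSO controls using bidirectional curve fitting.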

The target in experiment [9] is human Vitamin D Receptor (VDR), VDR (gene 7421) (UniProt P11473). The experiment can be described thus: ATG_VDR_TRANS: Attagene TRANS-FACTORIAL HepG2 Assay for human Vitamin D Receptor (VDR) (AID 2283022; active means hit-call score of the fitted dose curve at least 0.9, where 1 is the maximum). The procedure, abridged:
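Multiplexed TRANS reporter in HepG2; 24 h treatment; reporter mRNA by RT-PCR plus capillary electrophoresis; upregulation scored relative to DMSO.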

Experiment [10] can be described thus: BSK_3C_SRB: Viability Assessment in the BioMAP Diversity Plus: 3C Assay (AID 2283023).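 Further: fitted both ways against DMSO so a hit may be signal rise or drop.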 The following applies: primary human endothelial cells (HUVEC). The procedure, abridged:
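Overt cytotoxicity is gauged in parallel confluent HUVEC cultures by SRB total-protein staining at the time of biomarker measurement, 24 h after dosing. Gain or loss of signal is fitted versus DMSO.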

Read-out in experiment [11]: Matrix Metallopeptidase 1 (MMP1), MMP1 (gene 4312)
The experiment can be described thus: BSK_BE3C_MMP1: BioMAP Diversity Plus: BE3C Assay for Matrix Metallopeptidase 1 (MMP1) Biomarker Activity (AID 2283024). To be noted: primary human bronchial epithelial cells; actives raise or lower the signal. The procedure, abridged:
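Human bronchial epithelial cells (BE3C system) exposed to compound for 24 h; MMP1 then quantified by ELISA. Activity was fitted in both directions relative to DMSO.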

Experiment [12] can be described thus: BSK_3C_Vis: BioMAP Diversity Plus: 3C Assay for Morphology Visualization (AID 2283025).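 Further: fitted both ways so gain or loss versus DMSO counts.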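 On AC50: light microscopy image of cell morphology used as background control.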 To be noted: primary human endothelial cells (HUVEC). Put shortly: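 Chemicals were added to primary human umbilical vein endothelium, cells were incubated 24 h, and morphology was then visualized by light microscopy. Gain or loss of signal was fitted bidirectionally relative to DMSO.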

Read-out in experiment [13]: Pselectin, SELP (gene 6403)
The experiment can be described thus: BSK_4H_Pselectin: BioMAP Diversity Plus: 4H Assay for Pselectin Biomarker Activity (AID 2283026). The following applies: primary human endothelial cells (HUVEC); actives raise or lower the signal. Put shortly:
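ELISA read-out of P-selectin on human umbilical vein endothelium after 24 h of dosing. Values derive from bidirectional fitting relative to DMSO. Parallel SRB protein staining flagged overt cytotoxicity.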

Experiment [14] can be described thus: BSK_4H_SRB: Viability Assessment in the BioMAP Diversity Plus: 4H Assay (AID 2283027).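 Further: cells exposed to compound for 24 h before staining.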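 On AC50: curves fitted both ways versus DMSO so AC50 may be loss or gain.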 The following applies: primary human endothelial cells (HUVEC). The procedure, abridged: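 Absorbance at 560 nm of SRB-stained total protein served as the viability read-out in confluent primary human umbilical vein endothelium 24 h after chemical treatment. Curves were fitted bidirectionally against DMSO as negative control.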

The nature of experiment [15]: BSK_BE3C_SRB: Viability Assessment in the BioMAP Diversity Plus: BE3C Assay (AID 2283028). To be noted: primary human bronchial epithelial cells. Put shortly: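 SRB total-protein staining (0.1%, after TCA fixation) of chemically dosed human bronchial epithelial primary cells at 24 h; DMSO serves as the negative control for bidirectional curve fitting.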
Read-out in experiment [16]: Thrombomodulin, THBD (gene 7056)
The experiment can be described thus: BSK_3C_Thrombomodulin: BioMAP Diversity Plus: 3C Assay for Thrombomodulin Biomarker Activity (AID 2283029). The following applies: primary human endothelial cells (HUVEC); actives raise or lower the signal. The procedure, abridged: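 Read-out is ELISA of thrombomodulin on human umbilical vein endothelium 24 h after chemical dosing. Gain or loss of signal is scored relative to DMSO. Overt cytotoxicity is checked in parallel cultures by sulforhodamine B staining.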

Read-out in experiment [17]: Vascular endothelial growth factor receptor 2 (Homo sapiens) (UniProt P35968)
The experiment can be described thus: BSK_4H_VEGFRII: BioMAP Diversity Plus: 4H Assay for Vascular endothelial growth factor receptor 2 (VEGFR2) Biomarker Activity (AID 2283031).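 On AC50: cell-surface VEGFR2 protein level quantified by ELISA.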 To be noted: primary human endothelial cells (HUVEC); actives raise or lower the signal. The procedure, abridged:
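In this multiplexed HUVEC system, biomarker ELISA was performed after 24 h chemical exposure. Parallel SRB staining (TCA fixation, 560 nm) tracked cytotoxicity; DMSO served as baseline.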

Read-out in experiment [18]: Monocyte Chemoattractant Protein-1 (MCP1), CCL2 (gene 6347)
The experiment can be described thus: BSK_4H_MCP1: BioMAP Diversity Plus: 4H Assay for Monocyte Chemoattractant Protein-1 (MCP1) Biomarker Activity (AID 2283018). To be noted: primary human endothelial cells (HUVEC); actives raise or lower the signal. Put shortly:
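ELISA read-out of MCP-1 from human vascular endothelial primary cells taken at 24 hours after compound exposure. Activity was fitted in both directions relative to DMSO, which served as negative control.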

Read-out in experiment [19]: Urokinase-type plasminogen activator receptor (uPAR), PLAUR (gene 5329)
The experiment can be described thus: BSK_4H_uPAR: BioMAP Diversity Plus: 4H Assay for Urokinase-type plasminogen activator receptor (uPAR) Biomarker Activity (AID 2283030). To be noted: primary human endothelial cells (HUVEC); actives raise or lower the signal. The procedure, abridged:
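Endpoint derived via bidirectional curve fitting against DMSO baseline; readout was ELISA detection of uPAR on umbilical vein endothelial cells at 24 h post-treatment, with SRB-stained parallel cultures assessing cytotoxicity.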

Sequence of E-selectin (Homo sapiens) (P16581 whole entry, looked up): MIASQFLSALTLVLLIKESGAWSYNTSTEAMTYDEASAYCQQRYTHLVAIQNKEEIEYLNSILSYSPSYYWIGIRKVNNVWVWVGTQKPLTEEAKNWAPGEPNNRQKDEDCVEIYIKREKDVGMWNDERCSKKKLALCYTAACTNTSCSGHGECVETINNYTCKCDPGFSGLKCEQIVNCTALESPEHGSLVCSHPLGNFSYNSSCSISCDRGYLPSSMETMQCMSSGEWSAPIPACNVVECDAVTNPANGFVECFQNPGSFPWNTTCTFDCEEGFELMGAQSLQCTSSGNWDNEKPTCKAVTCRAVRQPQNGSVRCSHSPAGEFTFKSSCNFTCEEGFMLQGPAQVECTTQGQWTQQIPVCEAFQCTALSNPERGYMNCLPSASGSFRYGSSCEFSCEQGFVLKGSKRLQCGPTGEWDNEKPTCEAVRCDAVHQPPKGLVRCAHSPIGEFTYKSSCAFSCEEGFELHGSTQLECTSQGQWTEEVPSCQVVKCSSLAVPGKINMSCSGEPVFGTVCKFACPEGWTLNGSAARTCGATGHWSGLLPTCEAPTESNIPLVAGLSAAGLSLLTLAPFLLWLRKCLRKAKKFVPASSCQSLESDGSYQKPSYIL
Sequence of human Retinoid X Receptor beta (RXRb), RXRB (gene 6257) (P28702 whole entry, looked up, the tested form may be a part): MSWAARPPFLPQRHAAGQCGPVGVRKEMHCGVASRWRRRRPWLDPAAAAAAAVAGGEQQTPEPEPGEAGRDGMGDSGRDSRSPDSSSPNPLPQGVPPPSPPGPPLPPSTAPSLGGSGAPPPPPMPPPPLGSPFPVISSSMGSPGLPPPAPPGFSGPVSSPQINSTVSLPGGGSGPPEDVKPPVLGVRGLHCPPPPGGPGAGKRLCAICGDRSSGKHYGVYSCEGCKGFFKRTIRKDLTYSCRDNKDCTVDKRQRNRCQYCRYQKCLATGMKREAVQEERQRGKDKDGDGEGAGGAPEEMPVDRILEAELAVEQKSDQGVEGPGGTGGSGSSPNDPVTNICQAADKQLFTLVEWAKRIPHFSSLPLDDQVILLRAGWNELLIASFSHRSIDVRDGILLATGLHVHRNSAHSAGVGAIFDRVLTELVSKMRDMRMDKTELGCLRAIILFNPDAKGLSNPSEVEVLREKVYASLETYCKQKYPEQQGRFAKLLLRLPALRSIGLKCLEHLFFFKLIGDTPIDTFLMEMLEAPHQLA
Sequence of human Vitamin D Receptor (VDR), VDR (gene 7421) (P11473 whole entry, looked up): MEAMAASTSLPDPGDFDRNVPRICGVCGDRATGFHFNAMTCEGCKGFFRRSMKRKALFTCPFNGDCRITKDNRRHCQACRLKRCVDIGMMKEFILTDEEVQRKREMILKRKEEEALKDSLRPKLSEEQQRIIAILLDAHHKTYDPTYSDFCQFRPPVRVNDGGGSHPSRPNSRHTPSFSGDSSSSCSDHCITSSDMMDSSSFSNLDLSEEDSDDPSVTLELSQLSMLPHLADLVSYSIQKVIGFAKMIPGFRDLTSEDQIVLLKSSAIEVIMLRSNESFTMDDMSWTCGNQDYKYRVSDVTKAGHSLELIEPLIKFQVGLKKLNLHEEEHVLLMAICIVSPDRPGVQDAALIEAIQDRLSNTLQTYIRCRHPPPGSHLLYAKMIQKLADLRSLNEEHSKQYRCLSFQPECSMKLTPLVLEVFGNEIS
Sequence of human Thyroid Receptor alpha (THRa1), THRA (gene 7067) (P10827 whole entry, looked up, the tested form may be a part): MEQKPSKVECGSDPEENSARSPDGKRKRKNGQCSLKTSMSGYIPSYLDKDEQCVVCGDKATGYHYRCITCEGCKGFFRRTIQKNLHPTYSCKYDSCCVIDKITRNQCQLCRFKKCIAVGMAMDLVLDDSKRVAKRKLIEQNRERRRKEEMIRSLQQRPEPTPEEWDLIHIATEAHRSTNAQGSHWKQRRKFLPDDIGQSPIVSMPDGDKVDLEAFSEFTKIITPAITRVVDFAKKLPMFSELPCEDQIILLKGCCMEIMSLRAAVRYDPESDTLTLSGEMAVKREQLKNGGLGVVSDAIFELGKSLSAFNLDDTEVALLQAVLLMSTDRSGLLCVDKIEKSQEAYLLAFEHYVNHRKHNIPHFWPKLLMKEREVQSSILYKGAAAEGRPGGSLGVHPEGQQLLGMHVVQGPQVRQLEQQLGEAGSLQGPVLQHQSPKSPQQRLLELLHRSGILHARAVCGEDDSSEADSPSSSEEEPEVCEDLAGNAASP

Take `Clc1ccc(C(c2ccc(Cl)cc2)C(Cl)(Cl)Cl)cc1`: the call in experiment [1], in experiment [2], in [4], in experiment [9], in experiment [11] and in experiment [15] was inactive. In addition, in [16], the outcome was inactive. The AC50 in experiment [3] is 29.2 µM (active); in [5], 26.9 µM (active); in [6] it was 25.8 µM (active); in experiment [7], 22.7 µM (active); in experiment [8], 34.5 µM (active); in [10], 28.5 µM (active). In addition, the half-maximal activity concentration (AC50) in experiment [12] is 37.3 µM (active); in [13] it was 14.9 µM (active); in [14], 30.5 µM (active); in experiment [17], 25.8 µM (active).
For the compound `Cc1ccc(N)cc1`, the compound was called inactive in [1], in experiment [2], in experiment [3], in [4], in experiment [5] and in experiment [18]. The result in experiment [6], in experiment [7], in [8], in experiment [10], in [11] and in experiment [12] was inactive. Moreover, the result in [13], in [14], in experiment [15], in experiment [16], in experiment [19] and in experiment [17] was inactive.
For the compound `CCCCCOC(=O)c1ccccc1C(=O)OCCCCC`, the outcome in [1], in [3], in experiment [4], in [5], in [18] and in experiment [7] was inactive. The result in experiment [8], in experiment [11], in [14], in [15], in [19] and in experiment [17] was inactive. Moreover, the AC50 is 20 µM (active) in [6], 32.2 µM (active) in [10], 39 µM (active) in experiment [12] and 20 µM (active) in experiment [13].
Consider `CCOc1cccc(C2(N3CCN(c4ccccc4)CC3)CCC(C)CC2)c1` (centres undefined), for which the outcome in experiment [1], in experiment [3], in experiment [4], in experiment [5], in experiment [18] and in experiment [6] was inactive. Moreover, the result in experiment [7], in experiment [8], in experiment [9], in [10], in [12] and in [13] was inactive. For the same compound, the result in experiment [14], in experiment [15] and in [17] was inactive.
Consider `Clc1ccc(Cl)c(Cl)c1`, for which the outcome in experiment [3], in experiment [4], in experiment [5], in experiment [18], in experiment [6] and in [7] was inactive. Also, the result in experiment [8], in experiment [9], in [10], in [11], in experiment [12] and in experiment [13] was inactive. Also, the result in experiment [14], in [15], in experiment [16] and in experiment [17] was inactive.
For `COP(=S)(OC)SCN1C(=O)c2ccccc2C1=O`, the compound was classed as inactive in experiment [1], in experiment [3], in experiment [4], in [5], in experiment [18] and in [6]. Also, the result in experiment [7], in experiment [8], in experiment [10], in [12], in [13] and in experiment [14] was inactive. In addition, the outcome in [15], in experiment [19] and in [17] was inactive.
For the compound `COC(=O)Nc1nc2ccccc2[nH]1`, the result in experiment [1], in experiment [2], in experiment [3], in [4], in [5] and in experiment [18] was inactive. The outcome in [6], in experiment [7], in experiment [8], in experiment [13], in experiment [15] and in experiment [16] was inactive. Also, the outcome in experiment [17] was inactive. The AC50 is 8.51 µM (active) in experiment [10], 9.8 µM (active) in experiment [12], 14.5 µM (active) in experiment [14] and 8.56 µM (active) in experiment [19].

By AC50 is commonly meant the concentration giving half of the maximal activity seen.
